Screening results: PubChem BioAssay, National Center for Advancing Translational Sciences (NCATS)
PI5P4K alpha inh – PI5P4K alpha (human) kinase inhibition; P48426; PI5P4Kalpha enzyme, ADP-Glo luminescence, 60 min; active compounds read low; max response, %; 330,000 tested, 1.2% active; active = max response of -50% or lower; inconclusive = between -30% and -50%; inactive = -30% or higher; note: value at the top dose of about 77 µM
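Single end-point luminescence (ADP-Glo) quantified ADP from PI5P4Kalpha turnover; ATP 5 microM final, 1 h at RT, 0.1% CHAPS and 0.28 mM EGTA in HEPES pH 7.4.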
JMJD2A Tudor inh – JMJD2A Tudor domain (human) inhibition. O75164. AlphaScreen JMJD2A-Tudor / H3K4me3 peptide binding. Potency, µM (top dose mostly 114 µM), most hits filed as inhibitors. 390,000 tested, 4.4% active. AID 504339; note: nearly all actives have a fitted effect of over 50% in size
G9a block – blocks human histone lysine methyltransferase G9a. Q96KQ7. G9a H3K9 monomethylation, AlphaScreen, 2 h. Potency, µM (doses to about 102 µM), usual class: inhibitors. 350,000 tested, 8.8% active; note: nearly all actives have a fitted effect of over 75% in size
Target sequence (Q96KQ7 913-1193 limits assumed): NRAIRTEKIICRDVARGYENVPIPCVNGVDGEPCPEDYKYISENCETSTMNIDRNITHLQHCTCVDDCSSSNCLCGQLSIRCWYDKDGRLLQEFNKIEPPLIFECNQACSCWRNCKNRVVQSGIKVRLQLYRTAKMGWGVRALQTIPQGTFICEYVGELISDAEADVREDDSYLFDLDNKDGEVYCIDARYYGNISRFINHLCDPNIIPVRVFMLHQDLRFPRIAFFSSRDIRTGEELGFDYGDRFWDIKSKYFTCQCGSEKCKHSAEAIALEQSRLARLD
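G9a (20 nM) was preincubated 15 min with compound, then reacted 2 h at room temperature with 500 nM biotin-H3K9 peptide and 20 µM SAM. Monomethyl-H3K9 detected by AlphaScreen using anti-H3K9me1 antibody.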
BAZ2B inh – inhibitors of human BAZ2B bromodomain. AlphaScreen BAZ2B-H3K14Ac peptide displacement. Q9UIF8. AID 504333. Potency, µM (top dose mostly 114 µM), usual class: inhibitors. 360,000 tested, 4.4% active; note: nearly all actives have a fitted effect of over 60% in size
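Multi-concentration screen (max 110 uM) measuring displacement of acetylated histone H3 peptide from BAZ2B by AlphaScreen, using 50 nM protein, 50 nM peptide and 10 ug/mL streptavidin donor plus Ni-chelate acceptor beads.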
PLK1 PBD inh – inhibitors of human PLK1 polo-box domain binding; P53350; Plk1 PBD binding of FITC phosphopeptide, fluorescence polarization; Potency, µM, actives largely listed as inhibitors; 360,000 tested, 2.8% active; AID 720504; note: series mostly up to about 57 µM; nearly all actives have a fitted effect of over 65% in size
HP1b binding inh – blocks HP1-beta chromodomain binding to methylated histone tails; 390,000 tested, 0.56% active; Potency, µM (top dose mostly 114 µM), usual class: inhibitors; AlphaScreen HP1-beta / biotin-H3K9me3 peptide binding; AID 540317; P83916; note: nearly all actives have a fitted effect of over 70% in size
Target sequence (P83916 whole entry, looked up): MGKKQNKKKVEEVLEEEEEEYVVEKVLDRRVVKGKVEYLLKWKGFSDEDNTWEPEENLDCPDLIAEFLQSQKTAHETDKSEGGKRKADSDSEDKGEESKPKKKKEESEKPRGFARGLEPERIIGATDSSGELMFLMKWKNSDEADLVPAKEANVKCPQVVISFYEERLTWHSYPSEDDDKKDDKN
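HP1-beta protein (50 nM final) preincubated 30 min at room temperature with biotinylated H3(1-18)K9me3 peptide (50 nM) in PBS pH 7.4, 0.01% Tween-20, then compound added for 30 min. AlphaScreen streptavidin donor/nickel chelate acceptor beads (10 ug/mL final), 30 min dark, luminescence read.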
A number is an active result; n = inactive; u = inconclusive; x = not tested or not shown; ! = not confirmed by another sample; [ ] = another dose, or the depositor's remark. A selection: hits, their analogues and other compounds. The true share with any hit is near 12%. Unless noted, calls come from the whole dose curve; as a rule, active = well fitted curve in the direction sought with a large enough effect; inconclusive = small, poorly fitted or top-dose-only effect, or another doubt; inactive = no such curve, though single readings can be large; an effect the other way counts as inactive or inconclusive.

SMILES | PI5P4K alpha inh | JMJD2A Tudor inh | G9a block | BAZ2B inh | PLK1 PBD inh | HP1b binding inh
O=C(NCc1cccc(F)c1)c1ccc(N2C(=O)Cn3c(cc4sccc43)C2=O)cc1 | n | 79µM | n | n | u | n
OC(CNCc1ccccc1)COCc1ccc(Cl)cc1 (configuration not stated) | n | n | 10µM | 50.1µM | n | n
Cc1ccc(C(=O)ON=C2CCN(S(=O)(=O)c3ccccc3)CC2)cc1 | n | u | n | n | 27µM | n
COCCCN1C(=O)C(=O)/C(=C(/O)c2ccc(OC)cc2)C1c1cccc(OC)c1 (configuration not stated) | n | n | u | n | n | n
N#C/C(=C\c1ccc(-c2ccccc2[N+](=O)[O-])o1)C(N)=O | n | n | n | n | n | n
c1cncc(CSc2ccc(-c3ccc4c(c3)OCO4)nn2)c1 | n | n | 50µM | x | n | n
CCOC(=O)c1cc(-c2ccc(F)cc2)n(CCC(=O)NC2CCCCC2)c1C | x | n | n | n | x | n
CCN1CCN(c2nc3c(C)cccn3c(=O)c2/C=C(\C#N)S(=O)(=O)c2ccc(C)cc2)CC1 | n | u | 50.1µM | u | n | n
O=C(Nc1ccc2c(c1)OCO2)C1CC(c2ccccc2Cl)=NO1 (configuration not stated) | x | n | n | n | n | n
Cc1nn(-c2ccccc2)c(C)c1/C=N/n1c(-c2ccc(Cl)cc2)n[nH]c1=S | n | u | 5.01µM | n | u | n
O=C(NCCC(=O)N1CCN(c2ccccn2)CC1)c1ccc(Br)cc1 | n | n | n | n | n | n
Cc1ccn2c(Nc3ccccc3)c(-c3c[nH]c4ccccc34)nc2c1 | x | 22.4µM | 8.91µM | 10µM | x | u
CCCNC(=O)OC[C@H]1O[C@H](CCO/N=C/c2ccc(C(=O)N3[C@H](c4ccc(C)cc4)[C@@H](C)CC[C@H]3C(=O)OC)cc2)C=C[C@@H]1Oc1ccc(OC)cc1 | x | x | 70.8µM | n | x | x
CC(Oc1ccc(Cl)cc1)C(=O)N(C)CC(=O)Nc1ccc(N2CCOCC2)cc1 (configuration not stated) | n | n | x | u | n | n
Cn1cnc(S(=O)(=O)N2CCC(C(=O)Nc3ccc(OC(F)(F)F)cc3)CC2)c1 | x | n | n[12.7 µM] | n | x | n
COc1ccccc1N1CCN(c2c(CN3CCCC3)c(=O)oc3ccccc23)CC1 | x | n | n | n | x | n
O=C(CCc1nnc2n(Cc3ccccc3Cl)c(=O)c3ccccc3n12)Nc1ccccc1 | x | n | n | n | x | n
COC(=O)C1=C(C(=O)OC)[C@@H]2N(C)c3ccc(OC)cc3[C@@]23C[C@@H](C(=O)OC)N(C(=O)c2cccs2)C3=N1 | n | u | 40µM | 50µM | n | u
COc1ccc(N2CCN(c3nc(Nc4ccc(C)c(F)c4)nc(N4CCCC4)n3)CC2)cc1 | n | u | 7.1µM | 7.9µM | n | u
CCOC(=O)c1c(NC(=O)c2cc(-c3ccc(Cl)cc3)on2)sc(C)c1C | x | n | 8.9µM | n | x | n
C=CCN(CC=C)C(=O)C[n+]1ccc(C(N)=O)cc1 | n | n | u | n | n | n
C#CCSc1nncn1C(=O)/C=C/c1ccccc1 | x | n | u | n | 23.8µM | n
COc1ccccc1-c1cc(C(=O)Nc2ccccc2SC)no1 | x | n | n[2.33 µM] | n | n | n
O=C(CCCc1c[nH]c2ccccc12)NCCc1c[nH]c2ccccc12 | n | u | 45µM | u | n | u
O=c1n(Cc2ccccc2)c(O)c2n1Cc1ccccc1N=C2c1ccc(C(F)(F)F)cc1 | n | x | x | x | n | x
SMILES | PI5P4K alpha inh | JMJD2A Tudor inh | G9a block | BAZ2B inh | PLK1 PBD inh | HP1b binding inh
CCN(CC)c1ccc(C=Nc2cc(C)cc(C)c2)c(O)c1 | n | n | 8.9µM | n | n | n
O=C(/C=C/[C@H]1O[C@@H](n2ccc(=O)[nH]c2=O)[C@H](O)[C@@H]1O)N1CCN(CCc2ccccc2)CC1 | n | x | x | x | n | x
O=C(OCC1CCCO1)c1ccc2c(c1)N(Cc1ccccc1F)C(=O)c1ccccc1S2(=O)=O (configuration not stated) | x | n | n | n | x | n
O=C(Nc1ccccc1)c1sc2cc(C(F)(F)F)cnc2c1-c1cccs1 | u | 28µM | u | n | 3µM | n
C=CCn1c(C)cc(C)c(C#N)c1=O | x | n | n | u | n | n
c1ccc(Oc2ccccn2)cc1 | n | n | x | x | n | n
COc1ccc(S(=O)(=O)NCC(c2ccco2)N2CCN(c3ccccc3)CC2)cc1OC (configuration not stated) | x | u | n | u | x | n
COc1ccc(CNc2ncnc3c2nnn3C)cc1 | x | n | n | n | x | n
Cc1ccc(S(=O)(=O)/N=C2\C=C(Nc3cccc(C(=O)O)c3)C(=O)c3ccccc32)cc1 | n | 45µM | 10µM | 13µM | 60µM | u
Cc1cccc(N2CCN(C3(c4ccccc4)C(=O)c4ccccc4C3=O)CC2)c1C | x | u | u | n | x | n
CCOc1ccc(C2OCCC(C)O2)cc1OC (configuration not stated) | n | n | x | x | n | n
COc1ccc(CCNC(=O)c2ccc3c(c2)N(Cc2ccccc2F)C(=O)c2ccccc2S3(=O)=O)cc1OC | x | n | 7.94µM | n | x | n
CN(C(=O)CSc1nnc(-c2ccc(F)cc2)n1C)C1CCS(=O)(=O)C1 (configuration not stated) | n | n | x | x | n | n
N#C/C(=C(/O)COC(=O)CCc1ccc(S(=O)(=O)N2CCOCC2)cc1)c1nc2ccccc2[nH]1 | -52 | n | n | n | n | n
Cc1csc(SCc2ccc(C(=O)O)cc2)n1 | n | n | 45µM | n | n | n
O=C(NCCc1ccccc1F)C1CCC(=O)N(Cc2ccc(Cl)cc2)C1 (configuration not stated) | n | n | n | u | n | n
O=C(CN(C(=O)CCC(=O)Nc1nccs1)c1ccccc1F)NCCc1ccccc1 | n | n | n | n | n | n
CC1CNC(=S)N(c2ccc(F)cc2)C1=O (configuration not stated) | n | n | x | x | n | n
CCn1c(=O)c([N+](=O)[O-])c(NCC(O)c2ccccc2)c2ccccc21 (configuration not stated) | n | n | n | n | n | n
c1coc(CNc2nc(-c3cccs3)cs2)c1 | n | u | 20µM | 45µM | n | n
CN(C)C1(CNC(=O)COc2cccc(Cl)c2)CCCCC1 | x | n | n | n | x | n
O=C(c1cc([N+](=O)[O-])ccc1N1CCOCC1)N1CCCCC1 | n | n | n | n | n | n
CC(=O)c1ccc(N2CCN(C(=O)c3ccco3)CC2)c(F)c1 | n | n[11.4 µM] | u | n | 18.9µM | n
COc1ccc(/C=C/C(=O)NC(=S)NN2CCCCC2c2cccnc2)cc1OC (configuration not stated) | n | n | 32µM | n | u | n
O=C(Nc1ccc(Br)cc1)c1ccc2ncsc2c1 | n | n | 45µM | n | n | n
SMILES | PI5P4K alpha inh | JMJD2A Tudor inh | G9a block | BAZ2B inh | PLK1 PBD inh | HP1b binding inh
COc1ccc(NC2=C3CCCC=C3N(c3ccc(OC)cc3)C2=O)cc1 | n | u | 40µM | n | u | n
COc1ccc(-c2nc(C#N)c(N3CCN(C(=O)c4ccco4)CC3)o2)cc1OC | n | n | n | n | n | n
O=C(OCc1cc(=O)n2ccsc2n1)C1(c2ccccc2)CC1 | n | x | x | x | n | x
CCn1cc(Cl)c(C(=O)Nc2ccc3c(c2)OCCO3)n1 | n | n | n | n | n | n
COc1cc(C(O)C(=O)O)ccc1O (configuration not stated) | n | n | 11µM! | n | n | n
Cc1cc(C)c(NC(=S)NCC2CCN(C(C)c3ccccc3)C2)c(C)c1 (configuration not stated) | n | u | 10µM | n | 2.7µM | n
O=C(CSc1cccc[n+]1[O-])N1CCc2ccccc21 | n | n | 56µM | n | n | n
